Measured values reported in PubChem BioAssay AID1159580 (chemical genetic matrix, 2015).
“And” between values parts separate entries of the source, which are not always exact repeats. Equal entries are not always repeated. The campaign covered roughly 5,500 compounds. About 2,000 (36%) were called active. Inconclusive results (about 18%) are left out. Cut-off read from the data, not from the text of the source: active = normalized growth mostly below about 0.91 (no sharp cut-off); inconclusive = no clear call, values can overlap the other calls; inactive = mostly above about 0.92. Some of the results follow.

Assay: chemical genetic growth profiling, strain panel (AID 1159580);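 note: tested at 20 µM; growth read once vehicle control cultures reached saturation at 30 °C; 1 = growth at the plate median or of vehicle wells; lower values mean less growth of the strain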
Details: S. cerevisiae deletion strains, growth OD

Measured: normalized growth

CC(C(=O)O)c1ccc(N2Cc3ccccc3C2=O)cc1 (configuration not stated)
inactive: locus YAL021C, strain ccr4, stronger effect = lower value 0.994 | locus YAL026C, strain drs2, stronger effect = lower value 1 | locus YAL030W, strain snc1, stronger effect = lower value 0.994 | locus YBL061C, strain skt5, stronger effect = lower value 0.983 | locus YBR009C, strain hhf1, stronger effect = lower value 0.97 | locus YBR021W, strain FUR4, stronger effect = lower value 1.01 | locus YBR023C, strain chs3, stronger effect = lower value 0.966 | locus YBR171W, strain sec66, stronger effect = lower value 0.971 | locus YBR229C, strain ROT2, stronger effect = lower value 1.01 | locus YBR231C, strain swc5, stronger effect = lower value 0.993 | locus YBR279W, strain paf1, stronger effect = lower value 0.972 | locus YCL011C, strain gbp2, stronger effect = lower value 0.946 | locus YCL016C, strain dcc1, stronger effect = lower value 0.956 | locus YCL029C, strain bik1, stronger effect = lower value 0.996 | locus YCL061C, strain MRC1, stronger effect = lower value 0.986 | locus YCL069W, strain vba3, stronger effect = lower value 0.994 | locus YCR088W, strain abp1, stronger effect = lower value 0.987 | locus YDL005C, strain med2, stronger effect = lower value 0.991 | locus YDL035C, strain GPR1, stronger effect = lower value 1.02 | locus YDL040C, strain nat1, stronger effect = lower value 0.989 | locus YDL074C, strain BRE1, stronger effect = lower value 1.02 | locus YDL101C, strain DUN1, stronger effect = lower value 1.01 | locus YDL185W, strain tfp1, stronger effect = lower value 0.989 | locus YDL192W, strain arf1, stronger effect = lower value 0.99 | locus YDR001C, strain nth1, stronger effect = lower value 0.99 | locus YDR069C, strain doa4, stronger effect = lower value 0.993 | locus YDR101C, strain arx1, stronger effect = lower value 1 | locus YDR137W, strain rgp1, stronger effect = lower value 0.988 | locus YDR159W, strain sac3, stronger effect = lower value 1.05 | locus YDR162C, strain NBP2, stronger effect = lower value 1.01 | locus YDR195W, strain ref2 1.01 | locus YDR297W, strain sur2, stronger effect = lower value 0.99 | locus YDR318W, strain mcm21, stronger effect = lower value 0.99 | locus YDR334W, strain swr1, stronger effect = lower value 0.986 | locus YDR335W, strain msn5, stronger effect = lower value 0.993 | locus YDR388W, stronger effect = lower value 0.992 | locus YDR392W, strain spt3, stronger effect = lower value 0.988 | locus YDR502C, strain sam2, stronger effect = lower value 1 | locus YEL003W, strain gim4, stronger effect = lower value 1.01 | locus YEL037C, strain rad23, stronger effect = lower value 0.975 | locus YEL061C, strain CIN8 (second series), stronger effect = lower value 0.99 | locus YEL061C, strain CIN8, stronger effect = lower value 1.01 | locus YER015W, strain faa2, stronger effect = lower value 1 | locus YER016W, strain bim1, stronger effect = lower value 0.993 | locus YER110C, stronger effect = lower value 0.994 | locus YER111C, strain swi4, stronger effect = lower value 0.985 | locus YER155C, strain BEM2 (second series), stronger effect = lower value 0.948 | locus YER155C, strain BEM2, stronger effect = lower value 1.02 | locus YER167W, strain BCK2, stronger effect = lower value 1.01 | locus YFR010W, strain ubp6, stronger effect = lower value 1 | locus YGL078C, strain dbp3, stronger effect = lower value 0.985 | locus YGL086W, strain mad1, stronger effect = lower value 1.01 | locus YGL167C, strain pmr1, stronger effect = lower value 0.991 | locus YGL173C, strain kem1, stronger effect = lower value 0.997 | locus YGL227W, strain vid30, stronger effect = lower value 0.988 | locus YGL240W, strain doc1, stronger effect = lower value 1 | locus YGL248W, strain PDE1, stronger effect = lower value 1.02 | locus YGL253W, strain hxk2, stronger effect = lower value 1 | locus YGR135W, strain pre9, stronger effect = lower value 0.971 | locus YGR252W, strain gcn5, stronger effect = lower value 0.938 | locus YHR013C, strain ard1, stronger effect = lower value 0.961 | locus YHR027C, strain rpn1, stronger effect = lower value 0.986 | locus YHR030C, strain SLT2, stronger effect = lower value 1.01 and 0.993 | locus YHR079C, strain IRE1 (second series), stronger effect = lower value 1.01 | locus YHR079C, strain IRE1, stronger effect = lower value 0.987 | locus YHR094C, strain hxt1, stronger effect = lower value 0.987 | locus YHR129C, strain ARP1, stronger effect = lower value 1.02 | locus YHR142W, strain chs7, stronger effect = lower value 0.941 | locus YHR200W, strain rpn10, stronger effect = lower value 1 | locus YIL066C, strain RNR3, stronger effect = lower value 1.02 | locus YIL073C, strain SPO22, stronger effect = lower value 1 | locus YIL125W, strain kgd1, stronger effect = lower value 0.984 | locus YIR030C, strain dcg1, stronger effect = lower value 0.996 | locus YJL092W, strain hpr5, stronger effect = lower value 0.959 | locus YJL095W, strain BCK1 (second series), stronger effect = lower value 0.994 | locus YJL095W, strain BCK1, stronger effect = lower value 1.01 and 0.986 | locus YJL115W, strain asf1, stronger effect = lower value 0.982 | locus YJL129C, strain trk1, stronger effect = lower value 0.965 | locus YJL134W, strain LCB3, stronger effect = lower value 1.01 | locus YJL154C, strain vps35, stronger effect = lower value 0.987 | locus YJL164C, strain tpk1, stronger effect = lower value 0.988 | locus YJL166W, strain qcr8, stronger effect = lower value 0.987 | locus YJL168C, strain set2, stronger effect = lower value 0.98 | locus YJL187C, strain SWE1 (second series), stronger effect = lower value 1.01 | locus YJL187C, strain SWE1, stronger effect = lower value 0.993 | locus YJR043C, strain POL32, stronger effect = lower value 1.02 | locus YJR066W, strain TOR1, stronger effect = lower value 0.914
